# Hits are enriched below; roughly 3.2% of the tested compounds scored in any of these assays.
# CRFR2-BP ag = agonists of CRF-BP/CRF-R2 complex, primary screen, cell-based, HEK293, calcium dye fluorescence, uHTS. CRF-binding protein / CRF receptor 2 complex (human). activation, % at 13.2 µM. AID 588473, 2011. calcium dye fluorescence (FLIPR); percent of saturating CRF peptide response. 350,000 tested, 0.46% active;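 active means activation of at least 50%, plus an integration ratio under a set limit after plate pattern correction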;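 further: plate controls were neutral control wells without compound for no effect and CRF at EC100 for full effect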
# Cardio protect = cardioprotection against H2O2-induced cell death, primary screen, uHTS, H9c2 cells, ATPLite luminescence | H9c2 cardiomyocytes, H2O2 injury protection, 2 h | protection from H2O2 cell death, % at 20 µM | 360,000 tested, 0.63% active | AID 588492, 2011;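 active means compounds giving at least 50% protection of heart cells from peroxide-induced death in the single-dose screen, raw or plate-pattern-corrected value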;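 further: 0% = DMSO wells with peroxide and 100% = DMSO wells without peroxide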
# FAS TE block = FAS thioesterase domain inhibitors, primary screen, biochemical, fluorescence intensity, uHTS | Fatty acid synthase (Homo sapiens), P49327 | recombinant FAS-TE, OMFH fluorogenic substrate, fluorescence endpoint | 360,000 tested, 0.67% active | inhibition, % at 15 µM;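 active means compounds whose normalised, plate-corrected inhibition of enzyme fluorescence in the single-dose primary screen is 50% or more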;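 further: 0% = DMSO with enzyme and 100% = substrate without enzyme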
# Target sequence (P49327 whole entry, looked up, the tested form may be a part): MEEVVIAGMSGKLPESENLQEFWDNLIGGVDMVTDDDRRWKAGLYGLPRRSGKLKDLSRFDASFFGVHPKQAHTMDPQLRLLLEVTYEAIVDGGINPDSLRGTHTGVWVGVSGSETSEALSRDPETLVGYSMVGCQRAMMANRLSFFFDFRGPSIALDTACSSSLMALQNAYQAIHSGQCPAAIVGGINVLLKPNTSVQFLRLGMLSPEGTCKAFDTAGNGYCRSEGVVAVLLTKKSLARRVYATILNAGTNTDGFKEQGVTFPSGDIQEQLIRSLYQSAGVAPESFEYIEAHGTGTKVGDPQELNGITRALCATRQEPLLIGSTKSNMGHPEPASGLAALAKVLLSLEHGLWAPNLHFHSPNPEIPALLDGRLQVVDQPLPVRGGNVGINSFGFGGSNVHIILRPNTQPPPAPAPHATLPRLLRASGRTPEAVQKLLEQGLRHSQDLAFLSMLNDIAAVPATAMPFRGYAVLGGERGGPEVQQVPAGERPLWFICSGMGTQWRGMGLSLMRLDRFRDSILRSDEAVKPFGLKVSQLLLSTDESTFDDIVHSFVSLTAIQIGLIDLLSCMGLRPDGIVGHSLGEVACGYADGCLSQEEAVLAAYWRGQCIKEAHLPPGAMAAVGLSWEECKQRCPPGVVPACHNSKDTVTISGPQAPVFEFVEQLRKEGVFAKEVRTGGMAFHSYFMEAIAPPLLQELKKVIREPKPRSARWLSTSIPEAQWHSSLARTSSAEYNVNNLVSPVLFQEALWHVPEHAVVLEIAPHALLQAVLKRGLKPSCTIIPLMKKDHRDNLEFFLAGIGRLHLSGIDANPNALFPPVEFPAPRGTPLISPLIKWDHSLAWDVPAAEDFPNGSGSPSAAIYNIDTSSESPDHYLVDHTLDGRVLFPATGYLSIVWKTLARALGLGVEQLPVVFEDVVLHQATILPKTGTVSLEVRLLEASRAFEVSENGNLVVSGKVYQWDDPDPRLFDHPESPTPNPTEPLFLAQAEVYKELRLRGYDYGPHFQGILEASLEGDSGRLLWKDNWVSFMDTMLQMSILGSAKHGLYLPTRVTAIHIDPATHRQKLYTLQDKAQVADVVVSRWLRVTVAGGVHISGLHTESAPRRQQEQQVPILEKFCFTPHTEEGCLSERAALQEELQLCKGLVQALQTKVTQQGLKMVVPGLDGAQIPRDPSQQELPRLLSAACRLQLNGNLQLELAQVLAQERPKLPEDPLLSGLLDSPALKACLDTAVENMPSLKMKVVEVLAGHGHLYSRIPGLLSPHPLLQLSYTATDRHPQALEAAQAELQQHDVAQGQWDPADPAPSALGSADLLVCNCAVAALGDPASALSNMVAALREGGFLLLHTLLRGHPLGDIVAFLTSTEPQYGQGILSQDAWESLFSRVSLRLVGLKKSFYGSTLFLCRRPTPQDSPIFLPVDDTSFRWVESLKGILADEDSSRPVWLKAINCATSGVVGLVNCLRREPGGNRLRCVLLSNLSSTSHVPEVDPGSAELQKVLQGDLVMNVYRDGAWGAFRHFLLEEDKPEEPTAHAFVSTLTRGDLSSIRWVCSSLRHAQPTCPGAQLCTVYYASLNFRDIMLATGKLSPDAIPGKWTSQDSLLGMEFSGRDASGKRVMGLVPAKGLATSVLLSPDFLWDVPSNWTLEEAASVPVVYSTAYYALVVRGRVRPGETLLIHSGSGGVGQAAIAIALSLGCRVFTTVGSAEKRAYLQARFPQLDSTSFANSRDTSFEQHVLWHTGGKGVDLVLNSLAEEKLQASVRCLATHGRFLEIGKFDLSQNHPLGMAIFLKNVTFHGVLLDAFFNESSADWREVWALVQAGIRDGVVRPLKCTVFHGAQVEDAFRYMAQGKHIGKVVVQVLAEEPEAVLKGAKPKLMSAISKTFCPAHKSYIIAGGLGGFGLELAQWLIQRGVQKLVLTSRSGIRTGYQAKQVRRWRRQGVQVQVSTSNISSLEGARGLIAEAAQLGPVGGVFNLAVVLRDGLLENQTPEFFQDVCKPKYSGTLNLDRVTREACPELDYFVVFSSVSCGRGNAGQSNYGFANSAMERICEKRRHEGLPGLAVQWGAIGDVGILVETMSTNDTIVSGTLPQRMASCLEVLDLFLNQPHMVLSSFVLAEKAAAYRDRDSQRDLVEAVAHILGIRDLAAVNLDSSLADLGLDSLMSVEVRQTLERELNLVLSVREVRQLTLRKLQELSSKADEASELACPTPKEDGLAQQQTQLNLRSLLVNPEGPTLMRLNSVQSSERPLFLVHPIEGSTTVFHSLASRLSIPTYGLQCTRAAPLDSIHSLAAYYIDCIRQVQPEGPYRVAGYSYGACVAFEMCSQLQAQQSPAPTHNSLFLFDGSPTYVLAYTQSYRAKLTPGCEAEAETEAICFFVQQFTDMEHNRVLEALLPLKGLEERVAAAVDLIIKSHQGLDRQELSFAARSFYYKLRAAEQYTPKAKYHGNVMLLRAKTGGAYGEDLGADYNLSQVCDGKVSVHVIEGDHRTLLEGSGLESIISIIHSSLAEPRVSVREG
# CRFR2-BP antag = antagonists of CRF-BP/CRF-R2 complex, primary screen, cell-based, HEK293, calcium dye fluorescence, uHTS; CRF-induced calcium fluorescence; inhibition, % at 11.8 µM; 350,000 tested, 0.59% active;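 active means inhibition of the ligand-induced calcium signal above about 50% at the single tested concentration, limit read from the data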
# PfGluPho inh = PfG6PD enzyme inhibitors, primary screen, biochemical, fluorescence intensity, uHTS; 350,000 tested, 0.78% active; PfGluPho enzyme, NADPH resazurin-diaphorase fluorescence; glucose-6-phosphate dehydrogenase-6-phosphogluconolactonase (Plasmodium falciparum 3D7); inhibition, % at 20 µM; AID 504690, 2011;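 active means inhibition reaching at least a set limit at 20 µM in the primary screen, cut at about 59% in these data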;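 further: 0% = DMSO wells with substrate and 100% = DMSO wells lacking glucose-6-phosphate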
# aDG glyco act = activators of alpha-DG glycosylation, primary screen, uHTS, Pro5-aDG cells, AlphaScreen | alpha-DG glycosylation AlphaScreen (IIH6); 0% Pro5, 100% B10-LARGE cell signal | activation, % at 10 µM | 360,000 tested, 0.22% active | AID 624168, 2012;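 active means activation of at least 8% versus controls, or a plate z-score of at least 8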;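 further: Pro5 are CHO cells carrying HIG-tagged alpha-DG that lacks glycosylation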
# FAS-TE inh conf = FAS thioesterase domain inhibitors, confirmation, biochemical, fluorescence intensity, single concentration; recombinant FAS-TE, OMFH fluorogenic substrate; shares compounds with FAS TE block; inhibition, % at 15 µM; 2,300 tested, 45% active; AID 624325, 2012;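 active means compounds inhibiting the enzyme by at least 50% at 15 µM in any one of the replicates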;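 further: 0% = enzyme with DMSO only and 100% = wells lacking enzyme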
# Active calls of the source: *; x = not tested or not shown.
SMILES,CRFR2-BP ag,Cardio protect,FAS TE block,CRFR2-BP antag,PfGluPho inh,aDG glyco act,FAS-TE inh conf
CCOC(=O)[C@@H]1[C@H]2COc3ccc(Br)cc3[C@@H]2N2C(=O)N(c3ccc(C(F)(F)F)cc3)C(=O)[C@]12C,7.8,-7.8,58.0*,-8.4,12.4,0.0,22.9
Cc1ccc2c(c1)NC(=O)[C@@]1(C)[C@@H](c3ccccc3)[C@H]3COc4ccccc4[C@@H]3N1C2=O,0.8,-11.1,67.8*,-4.4,-12.9,0.1,27.2
COC(=O)C1=C(C)N(CCc2c[nH]c3ccc(OC)cc23)C(=O)C1,2.3,16.4,-2.2,-1.7,-4.4,-0.1,x
Cc1ccc(S(=O)(=O)N2CCN(c3ccnc4cc(Cl)ccc34)CC2)cc1,1.5,-27.4,63.7*,4.5,13.0,3.9,1.4
COc1ccccc1NS(=O)(=O)c1cc(NC(=O)c2ccc3ccccc3n2)ccc1Cl,14.7,4.8,65.4*,13.1,-7.8,-0.2,23.7
COc1ccc(C2c3c(ccc4ccccc34)Oc3ncn4nc(-c5ccco5)nc4c32)cc1 (stereo unspecified),13.7,44.2,72.1*,3.1,-11.4,-0.4,13.7
CCCCC(=O)Nc1ccccc1C(=O)OCC(=O)c1ccc2c(c1)OCCO2,5.2,-15.4,56.5*,14.0,0.8,0.4,29.7
CC(C)(C)c1ccc(COC(=O)CN2C(=O)NC3(CCCC3)C2=O)cc1,4.7,-10.9,67.6*,-31.9,16.4,-0.1,76.2*
CC1(C(=O)NS(=O)(=O)c2cccc(F)c2)CCN1C(=O)c1ccccc1 (stereo unspecified),x,2.0,-9.9,x,x,-0.3,x
Nc1ccc(C(=O)OCC(=O)N2c3ccccc3Sc3ccccc32)cc1[N+](=O)[O-],-1.8,-1.3,66.2*,-12.5,-3.2,0.1,24.4
C[C@@]12C(=O)Nc3cc(F)c(F)cc3C(=O)N1[C@H]1c3cc(Cl)ccc3OC[C@@H]1[C@@H]2c1ccccc1,-0.9,-8.2,74.3*,2.0,5.2,0.0,36.0
COc1cccc(C=NCCCN=Cc2cccc(OC)c2O)c1O,0.0,32.5,-7.4,8.1,25.2,0.0,x
COC(=O)c1ccccc1C(=O)c1c(C)cc(C)cc1C,x,x,15.5,x,x,0.0,x
OC[C@H]1O[C@@H](O[C@@H]2[C@@H](CO)O[C@@](O)(CO)[C@H]2O)[C@H](O)[C@@H](O)[C@H]1O,0.1,1.4,-3.9,-15.7,15.3,-0.1,x
COCCCNC(=O)C(=O)Nc1cc2c3c(c1)CCN3C(=O)CC2,0.3,6.2,-5.6,24.2,11.4,-0.3,x
Cn1cc(C(=O)NCC2COc3ccccc3O2)c(=O)c2cc(S(=O)(=O)N3CCCCC3)ccc21 (stereo unspecified),-1.6,13.5,53.3*,11.0,6.2,-0.2,10.0
CCCCn1c(SCC(=O)c2c(N)n(C3CC3)c(=O)[nH]c2=O)nc2cc(S(N)(=O)=O)ccc21,0.8,-7.9,-1.0,-3.8,7.7,-0.1,x
Cc1ccc2c(c1)[C@H]1[C@H](CO2)[C@H](c2ccccc2)[C@]2(C)C(=O)Nc3ccccc3C(=O)N12,3.9,-3.7,53.2*,8.9,-14.2,-0.1,29.7
Cc1ccc(C)c(Cn2cnc3c(cnn3C(C)(C)C)c2=O)c1,-2.6,-18.7,13.3,8.2,-11.5,0.3,x
CC(C)Oc1ccc(C(CC(=O)O)NC(=O)c2cccs2)cc1 (stereo unspecified),1.5,6.7,-0.1,13.4,-3.6,-0.4,x
O=C(C[n+]1ccc(/C=C/c2ccccc2)cc1)c1ccc2c(c1)OCCO2,-0.4,-4.3,-0.1,1.8,17.6,-0.2,x
O=C(Cn1nc2ccccc2n1)N/N=C/c1cc(Cl)cc([N+](=O)[O-])c1O,-3.7,28.3,61.2*,15.6,-1.9,-0.1,51.7*
Cc1cc(/C=C2\C(=N)N3N=C(c4ccco4)SC3=NC2=O)c(C)n1Cc1ccccc1,45.1,-3.0,17.8,-31.3,-22.5,-0.2,x
COc1ccc(NC(=O)CC2C(=O)N(C)C(=S)N2Cc2cccs2)cc1 (stereo unspecified),-0.6,0.0,50.6*,1.8,3.2,0.1,57.6*
Cc1ccc(S(=O)(=O)N2CCOCC2)cc1C(=O)NCCN1C(=O)S/C(=C\c2ccccc2Cl)C1=O,-1.6,12.8,55.8*,4.7,5.5,0.5,30.7
SMILES,CRFR2-BP ag,Cardio protect,FAS TE block,CRFR2-BP antag,PfGluPho inh,aDG glyco act,FAS-TE inh conf
CCC(C(=O)OC(C)C)c1ccc2ccccc2c1 (stereo unspecified),-2.3,7.9,9.7,6.0,16.6,-0.4,x
N/C(=N\OC(=O)CCC1CCCCC1)c1cccc([N+](=O)[O-])c1,-0.4,-11.0,66.9*,-2.9,14.2,0.1,66.4*
O=S(=O)(Nc1ccccc1)c1cccc2nsnc12,0.9,3.6,0.4,7.5,3.5,-0.1,x
CCN1C(=O)[C@H]2[C@@H](c3ccc(-c4cccc(Cl)c4)cc3)N[C@@](CC(C)C)(C(=O)OC)[C@H]2C1=O,1.5,-5.1,51.7*,-0.9,20.9,0.7,15.9
CCCCn1c(=O)[nH]c2nc3cc(NC(C)=O)ccc3nc2c1=O,22.1,21.7,-10.8,-6.1,9.3,-0.2,x
CCc1cc(=O)oc2cc(OCC=C(C)C)ccc12,-3.4,-4.3,17.8,12.6,-1.4,0.0,x
Cc1ccc(OCC(=O)OCC(=O)c2cccc([N+](=O)[O-])c2)cc1C,2.3,2.0,9.6,28.6,-15.4,-0.3,x
Cc1cccc(C(=O)NCCC(=O)Nc2ccc(F)c([N+](=O)[O-])c2)c1,-0.7,-10.9,54.3*,1.8,-7.0,-0.1,67.8*
CCCN(CC1CCCO1)C(=O)c1cc(COc2ccc(F)cc2F)on1 (stereo unspecified),-1.8,-5.0,-0.3,-5.9,-29.0,-0.2,x
CCOC(=O)c1ccc(NC(=O)c2nc[nH]c2C(=O)NCCCNC(=O)c2[nH]cnc2C(=O)Nc2ccc(C(=O)OCC)cc2)cc1,1.3,44.5,-5.2,-8.0,2.7,-0.2,x

# Screening data deposited in PubChem by Sanford-Burnham Center for Chemical Genomics.
